# Assay outcomes from PubChem.
# ALOX12 inhib = blocks human 12-lipoxygenase activity. 150,000 compounds, 0.12% hits. purified 12-hLO, xylenol orange hydroperoxide absorbance. Potency, µM (titrated, usually from 57.1 µM), inactives show at the highest dose activity change, negative = inhibition, most hits filed as inhibitors. P18054. AID 1452; further: potency means the concentration at half of the fitted maximal effect; nearly all actives have a fitted effect of over 55% in size
#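 Purified human 12hLO (150 nM), preincubated 15 min with compound, then 40 uM arachidonic acid for 30 min, room temperature, Hepes pH 7.0 with 0.01% Triton X-100. Hydroperoxide detected by ferrous iron/xylenol orange; 573/405 nm absorbance ratio gives reaction progress.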
# HPGD block = inhibitors of human 15-hydroxyprostaglandin dehydrogenase (HPGD); P15428; purified HPGD, NADH fluorescence kinetic, PGE2 substrate; Potency, µM, without a hit: at the highest dose activity change, negative = inhibition, actives largely listed as inhibitors; 150,000 compounds, 4.3% hits; active means well fitted inhibition curve with a large enough effect, not every such curve was filed as active; inconclusive means small, poorly fitted or top-dose-only effect, or another doubt; inactive means no such curve, though single readings can be large or run the other way; further: potency means the concentration at half of the fitted maximal effect
# Target sequence (P15428 whole entry, looked up): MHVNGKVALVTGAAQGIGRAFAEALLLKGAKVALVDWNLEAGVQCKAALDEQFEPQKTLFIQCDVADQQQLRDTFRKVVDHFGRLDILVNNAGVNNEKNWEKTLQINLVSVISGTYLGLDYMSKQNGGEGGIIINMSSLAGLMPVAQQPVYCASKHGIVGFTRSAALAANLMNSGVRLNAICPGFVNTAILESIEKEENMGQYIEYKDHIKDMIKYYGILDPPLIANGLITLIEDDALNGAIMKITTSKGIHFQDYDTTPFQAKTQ
#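 20 nM HPGD preincubated 15 min at room temperature with compound in 50 mM Tris-HCl pH 8, 0.01% Tween 20. Started with 1 mM NAD+ and 30 uM prostaglandin E2; NADH fluorescence (360/450 nm) read 5 times over 30-s intervals, last minus first.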
# PNC inhibitor = inhibitors of perinucleolar compartment assembly; PC3M PTB-GFP, PNC prevalence imaging, 16 h; active compounds read low; 140,000 compounds, 3.1% hits; activity change (PNC), negative = inhibition, % at 10 µM;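 active means readout at or below -70, meaning at least 70% loss of cells showing the perinucleolar compartment, a nuclear body marking cancer cells; inconclusive means readout between -30 and a set limit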;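 further: plate controls were DMSO wells for no effect and camptothecin positive control wells for full effect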
#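 Read-out is percentage of cells bearing a perinucleolar compartment, from automated 20x imaging of fixed, Hoechst-stained PC3M PTB-GFP cells. Cells were seeded 4 h, then exposed 16 h to compound (23 nl of library stock) in duplicate plates.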
# IMPase Li inh = membrane-permeable IMPase blocker, potentiated with lithium. CHO-M1 cells, IP1 TR-FRET (IP-One), carbachol + lithium. Potency, µM (doses to about 59.4 µM), for the others: top-dose activity, negative = IMPase inhibition, actives largely listed as inhibitors. 210,000 compounds, 0.35% hits. AID 1457;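 further: IP1 builds up when IMPase is blocked and the TR-FRET signal falls; potency means the concentration at half of the fitted maximal effect; plate controls were basal vehicle for no effect and high inhibitor control for full effect; nearly all actives have a fitted effect of over 50% in size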
#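 Steps: plate 2000 CHO-M1 cells per well and culture 16–30 h; add compound and lithium; incubate 30 min, 37C; add d2-IP1 tracer and Eu cryptate anti-IP1 antibody in lysis buffer; read after 10 min at room temperature.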
# IMPase cell inh = membrane-permeable compound that blocks inositol monophosphatase. P97697. CHO-M1 cells, IP1 accumulation, HTRF TR-FRET ratio. inhibition (IP1 accumulation), % at 46.1 µM. 120,000 tested, under 10 active. AID 901; active means well fitted curve in the direction sought with a large enough effect in the signal ratio, not every such curve was filed as active; inconclusive means small, poorly fitted or top-dose-only effect, or a change in a side signal; inactive means no such curve, though single readings can be large or run the other way; the % refers to the signal ratio;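 further: cells stimulated with carbachol in lithium chloride buffer; plate controls were DMSO basal wells for no effect and reference inhibitor wells for full effect; higher means more IMPase inhibition seen as more IP1 and lower FRET ratio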
#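 Carbachol-driven Gq signalling in CHO-M1 cells (2000/well) generates IP1. Compounds that block IMPase raise IP1 and so reduce the FRET signal from Eu-anti-IP1 and d2-IP1 after a 10 min room-temperature lysis.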
# ALDH1A1 inh = ALDH1A1 (human) enzyme inhibition; 220,000 compounds, 7.3% hits; AID 1030; Potency, µM (titrated, usually from 75.3 µM), inactives show at the highest dose activity, negative = inhibition, most hits filed as inhibitors; P00352; Purified ALDH1A1, NADH fluorescence, propionaldehyde substrate; active means well fitted inhibition curve with a large enough effect, not every such curve was filed as active; inconclusive means small, poorly fitted or top-dose-only effect, or another doubt; inactive means no such curve, though single readings can be large or run the other way;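 further: potency means the concentration at half of the fitted maximal effect; plate controls were no enzyme wells and a reference inhibitor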
# Target sequence (P00352 whole entry, looked up): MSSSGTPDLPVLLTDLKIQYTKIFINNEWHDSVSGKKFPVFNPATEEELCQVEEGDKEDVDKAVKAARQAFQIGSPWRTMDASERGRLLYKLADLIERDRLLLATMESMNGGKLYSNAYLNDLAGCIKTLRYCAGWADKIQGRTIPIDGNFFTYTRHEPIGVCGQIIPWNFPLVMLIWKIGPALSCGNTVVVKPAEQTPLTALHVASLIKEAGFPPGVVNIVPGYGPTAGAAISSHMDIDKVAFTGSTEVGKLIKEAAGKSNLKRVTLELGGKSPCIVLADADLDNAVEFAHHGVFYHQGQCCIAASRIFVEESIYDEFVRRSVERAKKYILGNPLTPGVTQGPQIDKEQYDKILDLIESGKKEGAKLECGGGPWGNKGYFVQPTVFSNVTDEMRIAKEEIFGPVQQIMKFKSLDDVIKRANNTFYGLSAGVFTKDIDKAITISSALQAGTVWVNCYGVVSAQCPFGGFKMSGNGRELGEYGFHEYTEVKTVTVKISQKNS
# Active calls of the source: *; i = inactive; ? = inconclusive; nt = no result given; [ ] = dose if it differs, or a comment. Shown are actives, neighbours in structure and some others; about 11% of the full set was active somewhere. Unless noted, the call rests on the fitted dose curve; in most records, active means well fitted curve in the direction sought with a large enough effect; inconclusive means small, poorly fitted or top-dose-only effect, or another doubt; inactive means no such curve, though single readings can be large; an effect the other way counts as inactive or inconclusive. Unless noted, on the % scale 0 is the no-effect control and ±100 the full control effect.
SMILES,ALOX12 inhib,HPGD block,PNC inhibitor,IMPase Li inh,IMPase cell inh,ALDH1A1 inh
Cc1ccc(NC(=O)c2ccccc2-c2ccccc2C(=O)O)cc1,-2%,-8%,?,0%,nt,8%
CC(=O)N(C)c1ccc(NC(=O)c2ccccc2C(=O)O)cc1,-1%,-3%,-117*,-1%[38.3 µM],-4,?
CN(C(=O)COC(=O)c1ccc([N+](=O)[O-])cc1N)c1ccccc1,nt,nt,nt,-2%,nt,-5%
Cc1ccc(C)c(N2CCN(S(=O)(=O)c3ccc4oc(=O)c5ncn(C)c5c4c3)CC2)c1,nt,nt,nt,nt,-15,nt
c1ccc(Cn2nnc3c(N4CCc5ccccc5C4)ncnc32)cc1,0%,32µM*,30,20%[38.3 µM],5,?
O=C(NCc1ccco1)c1cc2nc(-c3ccc4c(c3)OCO4)cc(C(F)(F)F)n2n1,-28%,?,?,-2%[38.3 µM],-4,?
COc1ccc(-c2coc3ccc(OC4OC(COC(C)=O)C(OC(C)=O)C(OC(C)=O)C4OC(C)=O)cc3c2=O)cc1 (centres undefined),0%,0%,nt,7%,3,-7%
CCOC(=O)c1ccc(N2C(=O)c3n[nH]c(C)c3C2c2ccc(OC)cc2)cc1 (centres undefined),-29%,-18%,?,-2%[38.3 µM],12,-1%
c1ccc(-c2n[nH]c3ccccc23)cc1,2%,14µM*,17,-6%[38.3 µM],-3,?
COC(=O)[C@H](COC(C)(C)C)NC(=O)O[C@@H]1C(=O)c2cc(Br)ccc2O[C@H]1c1ccc2c(c1)OCO2,nt,-6%,nt,18%,nt,-7%
O=C(c1cc(F)ccc1F)C1CCCN(C(=O)c2ccc(F)cc2Cl)C1 (centres undefined),nt,nt,nt,14%,nt,?
CSC1=NC(C(Cl)(Cl)Cl)N=C(c2ccc(C)cc2)N1 (centres undefined),nt,nt,nt,8%,nt,?
COC(=O)c1ccc(-c2ccc(/C=N/N3C(=O)C4C5C=CC(C6CC56)C4C3=O)o2)cc1 (centres undefined),1%,14µM*,-1,4%,nt,385%
Cc1ccc(C(=O)C2=C(O)C(=O)N(CCCn3ccnc3)C2c2ccc(OC(C)C)cc2)o1 (centres undefined),-15%,-8%,?,14µM*,?,?
CCc1cc(C(=O)O)c(NC(=O)C(c2ccccc2)c2ccccc2)s1,-1%,-1%,-3,20%[38.3 µM],-4,13µM*
O=C(C1CCCN(S(=O)(=O)c2cccc3nonc23)C1)N1CCN(c2cccc(Cl)c2)CC1 (centres undefined),3%,-8%,18,42%[38.3 µM],-3,-12%
CC(C)CCOc1ncnc2c1sc1nc3c(cc12)CSC(C)(C)C3,1%,?,16,1%,5,1.1µM*
Cc1ccccc1OCCCn1c(-c2ccc(Cl)cc2)nc2ccccc2c1=O,nt,nt,nt,nt,2,nt
OC[C@@H]1[C@@H](c2ccc(Cl)cc2)C(c2ccccc2)=NN1c1ccccc1,-22%[0.00818 µM],?,nt,22µM*,nt,?
O=C(Cn1cnc2ccccc2c1=O)Nc1nnc(SCc2ccccc2)s1,2%,22µM*,17,2%[38.3 µM],0,9%
CCc1ccc(Nc2cc(=O)n(C3CCCCC3)c(=O)[nH]2)cc1,-7%,2%,18,19%[38.3 µM],5,1.3µM*
Cc1cccc(C(=O)Nc2cccc(C(=O)N3CCOCC3)c2)c1,-2%,-11%,-108*,8%[38.3 µM],-12,-7%
Clc1ccc(CSc2nnc(CN3CCOCC3)n2-c2ccccc2)cc1Cl,-4%,-4%,18,5%[38.3 µM],-2,18µM*
FC(F)(F)c1cc(-c2cccc(Br)c2)nc2ncnn12,nt,nt,nt,nt,-9,nt
COC(=O)CSc1nc(-c2cccs2)ccc1C#N,-3%,?,0,25µM*,?,?
SMILES,ALOX12 inhib,HPGD block,PNC inhibitor,IMPase Li inh,IMPase cell inh,ALDH1A1 inh
Cc1ccc(CNC(=O)c2ccc(Cn3c(=O)c4ccccc4n(CC(=O)Nc4ccc(C)cc4C)c3=O)cc2)cc1,nt,nt,nt,nt,6,nt
O=C(c1ccco1)N1CCC2(CCN(Cc3nccs3)CC2)CC1,3%,-3%,nt,21%,nt,-7%
C1OCOCO1,-1%,-10%,nt,11%,nt,6%
Cc1ccc(C(=O)NNC(=O)CNc2cccc(Cl)c2)cc1,nt,nt,nt,0%,nt,7%
c1cc(-c2nnc3n2CCCCC3)ccn1,-2%,-6%,-18,-10%[38.3 µM],1,12%
O=S(=O)(c1ccc(F)cc1)n1ccc2cccnc21,6%,-6%,-100*,5%,-5,12%
COc1cccc(CC(=O)N2CCc3nc(-c4ccccc4)c4c(c3C2)CO[C@@H](C)C4)c1,0%[11.4 µM],-4%,nt,0%,nt,12%[13.5 µM]
Cc1ccc(S(=O)(=O)N2CCC(C(=O)Nc3ccc(C)c(Cl)c3)CC2)cc1,nt,nt,nt,nt,3,nt
CC1=C(C(=O)Nc2ccccn2)C(c2ccccc2Cl)NC(=S)N1 (centres undefined),nt,nt,nt,7%,nt,2.5µM*
Cc1ccc(C(=O)Nc2sc3c(c2C(=O)O)CCCCC3)o1,-3%,14µM*,?,?,-7,19µM*
Cc1nn(-c2ccccc2Cl)c(Cl)c1/C=N/Nc1cccc(C(=O)O)c1,-6%,13µM*,-23,6%,-1,?
O=C(CNC(c1ccccc1)c1ccccc1)Nc1cc([N+](=O)[O-])ccc1Cl,2%,-29%,-12,22%,nt,7.1µM*
O=S(=O)(c1ccccc1)n1ccc2ccccc21,-29%,?,-7,7%[38.3 µM],17,?
CC1CCc2nc(NC(=O)C3CCCO3)sc2C1 (centres undefined),-7%,-21%,?,20%[38.3 µM],-2,20µM*
Cc1cccc(-n2c(=S)[nH]c3sc4c(c3c2=O)CCc2ccccc2-4)c1,nt,nt,nt,-10%,nt,3.2µM*
Cc1csc(SCC(=O)NC23CC4CC(CC(C4)C2)C3)n1,5%,28µM*,33,22%[38.3 µM],0,3%
CCOC(=O)c1n[nH]n(-c2cc(Cl)cc(Cl)c2)c1=O,nt,nt,nt,nt,nt,8%
COc1ccc2[nH]cc(C(=O)CN3CCN(C4CCCCC4)CC3)c2c1,9%,-10%,22,0%[38.3 µM],-1,25µM*
Cc1c(NC2=NC(C)(C)Cc3ccccc32)c(=O)n(-c2ccccc2)n1C,6%,-6%,-88*,14%,-2,8%
O=C(CC1CC2CCC1C2)NCc1cccs1 (centres undefined),0%,16µM*,4,23%[38.3 µM],-1,8%
C#CCCCO/N=C1/C[C@@H](O)[C@@H](O)[C@@H]2[C@@H]3C(=O)N(CCC(=O)OCC)C(=O)[C@H]3CC[C@H]12,nt,nt,nt,nt,nt,6%[13.5 µM]
